Test results from PubChem BioAssay AID1159580 (chemical genetic matrix, 2015).
Hit rate of the full screen: of about 5,500 compounds, about 2,000 (36%) were called active. Roughly 18% stayed inconclusive and do not appear here. No stated cut-off is given here; in the data, active means normalized growth mostly below about 0.91 (no sharp cut-off); inconclusive means no clear call, values can overlap the other calls; inactive means mostly above about 0.92. Some of the results follow.

Experiment: chemical genetic growth profiling, strain panel (AID 1159580);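 further: tested at 20 µM; growth read once vehicle control cultures reached saturation at 30 °C; 1 = growth at the plate median or of vehicle wells; lower values mean less growth of the strain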
Conditions: S. cerevisiae deletion strains, growth OD

Measured: normalized growth

CN(C)C(N)=NCCC[C@H](N)C(=O)O
inactive: locus YAL013W, strain DEP1, active compounds read low 1 | locus YAL040C, strain CLN3, active compounds read low 0.998 | locus YCL061C, strain MRC1 (second series), active compounds read low 1.01 | locus YDR150W, strain NUM1, active compounds read low 0.997 | locus YDR363W, strain ESC2, active compounds read low 1.04 | locus YER002W, strain NOP16, active compounds read low 0.979 | locus YJR075W, strain HOC1, active compounds read low 1.01 | locus YMR307W, strain GAS1, active compounds read low 1.01 | locus YNL128W, strain TEP1, active compounds read low 0.988 | locus YNL175C, strain NOP13, active compounds read low 1 | locus YNL197C, strain WHI3, active compounds read low 1.02 | locus YNL224C, strain SQS1, active compounds read low 0.984 | locus YOR083W, strain WHI5 (second series), active compounds read low 0.988 | locus YPL055C, strain LGE1, active compounds read low 1.03 | locus YPL241C, strain CIN2, active compounds read low 1
